# Test results: PubChem BioAssay (NCATS)
# Inconclusive results are not listed. Active and inactive are the calls of the source. Calls follow the shape of the dose curve; as a rule, active = well fitted inhibition curve with a large enough effect; inconclusive = small, poorly fitted or top-dose-only effect, or effect the other way; inactive = flat fitted curve, though single readings scatter.
# Target: ATP-dependent 6-phosphofructokinase (Trypanosoma brucei brucei) (UniProt O15648)
# Assay: qHTS Assay to Find Inhibitors of T. brucei phosphofructokinase: hit validation (AID 492961);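 also: luminescence reports ADP formed as PFK phosphorylates fructose-6-phosphate with ATP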
# Conditions: T. brucei PFK, ADP-Glo luminescence; series mostly up to 51.4 µM; activity change, negative = inhibition: at the top concentration
# Summary of the method: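 Percent activity derived from corrected luminescence, normalized between 0x and 1x enzyme controls, then fitted to concentration-response curves. Conditions: 1.25 nM PFK, 0.1 mM ATP, 0.5 mM F6P, 45 min RT.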
# % is scaled to controls: 0 for no effect and ±100 for the full control effect.
# Chain of ATP-dependent 6-phosphofructokinase (Trypanosoma brucei brucei) (O15648 whole entry, looked up): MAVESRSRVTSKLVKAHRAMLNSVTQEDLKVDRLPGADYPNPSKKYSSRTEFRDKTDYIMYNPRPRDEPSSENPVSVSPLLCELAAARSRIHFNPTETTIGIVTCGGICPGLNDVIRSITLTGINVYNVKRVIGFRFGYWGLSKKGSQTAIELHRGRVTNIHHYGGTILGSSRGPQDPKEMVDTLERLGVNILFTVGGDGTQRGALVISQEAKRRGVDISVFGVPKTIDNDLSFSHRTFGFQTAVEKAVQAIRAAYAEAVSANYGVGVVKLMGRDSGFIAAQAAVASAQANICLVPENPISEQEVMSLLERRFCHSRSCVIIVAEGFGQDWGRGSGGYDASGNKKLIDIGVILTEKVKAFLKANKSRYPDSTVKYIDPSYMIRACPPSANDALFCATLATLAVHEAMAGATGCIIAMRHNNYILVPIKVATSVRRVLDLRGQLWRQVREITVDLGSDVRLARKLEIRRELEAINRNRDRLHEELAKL
row,Structure (SMILES),"activity change, negative = inhibition"
1,Cc1cc(NS(=O)(=O)c2ccc(N)cc2)nc(C)n1,6.17% (inactive)
2,CN1CCN(C2=Nc3ccccc3Sc3ccc(Cl)cc32)CC1,-1.63% (inactive)
3,COc1ccc(-c2cc(C(F)F)nn2-c2ccc(S(N)(=O)=O)cc2)cc1F,-1.48% (inactive)
4,O=S(=O)(O)c1ccc(O)cc1,6.78% (inactive)
5,CC(=O)Nc1ccc(OCC(O)CNC(C)C)cc1 (stereo unspecified),6.4% (inactive)
6,NCc1ccccc1Sc1ccccc1CO,-6.54% (inactive)
7,CC(=O)Oc1ccc(C)cc1,-1.49% (inactive)
8,CN1CCN(c2cc3c(cc2F)c(=O)c(C(=O)O)cn3-c2ccc(F)cc2)CC1,4.2% (inactive)
9,CCOC(=O)Nc1ccc2c(c1)N(C(=O)CCN1CCOCC1)c1ccccc1S2,8.4% [at 24.3 µM] (inactive)
10,Cn1c(=O)c2[nH]c(Br)nc2n(C)c1=O,0% (inactive)
11,CC(C)(C)CC(C)(C)c1ccc(O)c(-n2nc3ccccc3n2)c1,6.93% (inactive)
12,COc1cc(C(=O)N2CCCCCCC2)cc(OC)c1OC,-3.21% (inactive)
13,CCCCCCCC/C=C\CCCCCCCCN,-4.74% (inactive)
14,Cc1cccc(C)c1NC(=O)c1ccccc1C(=O)O,-8.38% (inactive)
15,CC(=O)O[C@]1(C(C)=O)CC[C@H]2[C@@H]3C=C(Cl)C4=CC(=O)CC[C@]4(C)[C@H]3CC[C@@]21C,0.613% (inactive)
16,CCCCCCCCCCCCCC[N+](C)(C)Cc1ccccc1,16.2% (inactive)
17,Cc1cccc(C)c1NC(=O)CN1CCCCCC1,-3.22% (inactive)
18,CCCCCCCCCCCCCCCC(=O)O,2.16% (inactive)

row,Structure (SMILES),"activity change, negative = inhibition"
1,c1ccc(CC2=NCCN2)cc1,12.6% [at 24.3 µM] (inactive)
2,CCN(CC)CCOC(=O)C1(c2ccccc2)CCCC1,-2.79% (inactive)
3,Cc1cc2c(OCC(CNC(C)(C)C)OC(=O)c3ccccc3)cccc2[nH]1 (stereo unspecified),-8.13% (inactive)
4,NC(=O)C1(N2CCCCC2)CCN(CCCC(=O)c2ccc(F)cc2)CC1,-11.4% (inactive)
5,CCOC(=O)c1c(N)sc2c1CCN(Cc1ccccc1)C2,-8.47% (inactive)
6,CN(C)CCC[C@@]1(c2ccc(F)cc2)OCc2cc(C#N)ccc21,-0.96% (inactive)
7,CN1CCC(OC(c2ccccc2)c2ccccc2)CC1,9.92% [at 24.3 µM] (inactive)
8,O=C(NCCc1c[nH]c2ccccc12)c1cccnc1,0% (inactive)
9,CCCCC(CC)COC(=O)/C=C/c1ccc(OC)cc1 (stereo unspecified),-5.2% (inactive)
10,CC(C)[N+](C)(C)CC(O)COc1cccc2ccccc12 (stereo unspecified),-1.2% (inactive)
11,CCCCCCCCOc1ccc(C(=O)c2ccccc2)c(O)c1,2.53% (inactive)
12,NC(=O)c1ccccc1O,0.419% (inactive)
13,CCCCNC(=O)NS(=O)(=O)c1ccc(N)cc1,-5.86% (inactive)
14,NCCNc1cccc2ccccc12,7.75% (inactive)
15,CC1=C(C(=O)O)N2C(=O)[C@@H](NC(=O)[C@H](N)c3ccccc3)[C@H]2SC1,6.77% (inactive)
16,CN(CCCN1c2ccccc2CCc2ccccc21)CC(=O)c1ccc(Cl)cc1,-9.54% (inactive)
17,O=[N+]([O-])c1cccc(S(=O)(=O)NCCNS(=O)(=O)c2cccc([N+](=O)[O-])c2)c1,4.87% (inactive)
18,CCCN(CCc1cccs1)[C@H]1CCc2c(O)cccc2C1,1.04% (inactive)
